34 compounds from PubChem BioAssay (NCATS) can be followed below.

The nature of assay [1]: qHTS of pediatric cancer cell lines to identify multiple opportunities for drug repurposing: Primary screen for OHS-50 cells (AID 1347103).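 For activity change, negative = cytotoxic: plate controls were DMSO neutral control for no effect and bortezomib positive control for full effect.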 Note: nearly all actives have a fitted effect of over 40% in size. Note: potency is the fitted concentration of half-maximal effect. In short, it runs like this: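 Cells (500-1,000/well) rested 5 h, then received compounds for 48 h; metabolically active cells were measured by CellTiter-Glo luminescence. Final concentrations spanned up to 46 µM (MIPE, 11-point) or 0.59 nM-46 µM (NPC, 8-point) in primary screens, 11-point in follow-ups.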
For orientation: qHTS replaces the single test concentration by a dilution series.

Assay [2] is described as follows: qHTS of pediatric cancer cell lines to identify multiple opportunities for drug repurposing: Primary screen for RD cells (AID 1347104).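 For activity change, negative = cytotoxic: plate controls were DMSO for no effect and bortezomib for full effect.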 Note: nearly all actives have a fitted effect of over 55% in size. Note: potency is the fitted concentration of half-maximal effect. In short, it runs like this:
(§1)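 Cells plated at 500-1,000/well in growth medium, compounds added after 5 h. MIPE tested at 11 points (from 0.78 nM), NPC at 8 points (from 0.59 nM). CellTiter-Glo luminescence after 48 h; concentration-response curves from primary screen.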

Assay [3] in a line: qHTS of pediatric cancer cell lines to identify multiple opportunities for drug repurposing: Primary screen for MG 63 (6-TG R) cells (AID 1347105). For activity change, negative = cytotoxic: % is set by controls: 0 for no effect and ±100 for the full control effect. Note: nearly all actives have a fitted effect of over 50% in size. Note: potency is the fitted concentration of half-maximal effect. In a few lines:
as §1

Assay [4] is described as follows: qHTS of pediatric cancer cell lines to identify multiple opportunities for drug repurposing: Primary screen for control Hh wild type fibroblast cells (AID 1347106).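 Note: series mostly up to about 46 µM; % is set by controls: 0 for no effect and ±100 for the full control effect; a drop in luminescence marks cytotoxicity and a rise apparent proliferation; nearly all actives have a fitted effect of over 55% in size.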 In a few lines: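 Cells (500-1,000/well) in growth media were settled 5 h at 37 degrees C, then given compounds for 48 h. Viability was read as CellTiter-Glo luminescence. Primary runs used MIPE at 11 points (0.78 nM-46 µM) and NPC at 8 points (0.59 nM-46 µM); follow-ups used 11 points.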

The nature of assay [5]: qHTS of pediatric cancer cell lines to identify multiple opportunities for drug repurposing: Primary screen for Rh30 cells (AID 1347107). Note: series mostly up to about 46 µM; % is set by controls: 0 for no effect and ±100 for the full control effect; nearly all actives have a fitted effect of over 75% in size. In short, it runs like this: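 Viability after 48 h compound treatment at 37C, 500-1,000 cells/well, read as ATP luminescence with CellTiter-Glo. Primary screens used 11-point (MIPE, 0.78 nM-46 µM) or 8-point (NPC, 0.59 nM-46 µM) final concentrations; follow-up screens used 11-point dilutions.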

Assay [6] can be described thus: qHTS of pediatric cancer cell lines to identify multiple opportunities for drug repurposing: Primary screen for Rh41 cells (AID 1347108).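 Note: series mostly up to about 46 µM; luminescence drop marks cytotoxic hits; nearly all actives have a fitted effect of over 70% in size.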 In short, it runs like this: as §1

The structures appear in SMILES notation. Inconclusive results are not listed. Values without a mark were called inactive. Calls of active or inactive are those of the source. Calls come from the whole dose curve; as a rule, active = well fitted curve in the direction sought with a large enough effect; inconclusive = small, poorly fitted or top-dose-only effect, or another doubt; inactive = no such curve, though single readings can be large; an effect the other way counts as inactive or inconclusive. *1 amine or outer side, *2 acyl side, *3 side chain or, on linkers, in order; H or OH if unused. Where a SMILES comes first, the peptide text is derived from it. Bridges are numbered along the chain shown (N, C = ends). [ ]: non-standard residue; d: D form. The star is where a group is joined. ξ: configuration not given here. X10 = NC1=NCCC(C(N[*:1])C(=O)[*:2])N1; ΔAla(3-NHCONH2) = NC(=O)NC=C(N)C(=O)O; ξβ3hOrn = NCCCC(N)CC(=O)*; Dap = NC[CH](N)C(=O)O

On to `CN1CCCN=C1/C=C/c1cccs1`, for which the Potency entry in assay [1], in assay [2], in assay [3], in assay [4] and in assay [5] was “inactive” each time.
`CCC(=O)O[C@H]1[C@H](O[C@@H]2[C@@H](C)[C@H](O[C@H]3C[C@@](C)(OC)[C@@H](O)[C@H](C)O3)[C@@H](C)C(=O)O[C@H](CC)[C@@](C)(O)[C@H](O)[C@@H](C)C(=O)[C@H](C)C[C@@]2(C)O)O[C@H](C)C[C@@H]1N(C)C`: the Potency result in assay [1], in assay [2], in assay [3], in assay [4] and in assay [5] was “inactive” each time.
As for `CCCCCC[C@@H](CCC)C(=O)O`, the Potency result in assay [1], in assay [2], in assay [3], in assay [4], in assay [5] and in assay [6] was “inactive” in each case.
On to `CC(=O)/C=C/C=C1/C2CCC(C2)C1(C)C` (configuration not stated), for which the Potency entry in assay [1], in assay [2], in assay [3], in assay [4] and in assay [5] was “inactive” in each case.
Consider `CC(=O)OCC(=O)Nc1cc(C#N)cc(NC(=O)COC(C)=O)c1Cl`, for which the Potency entry in assay [1], in assay [2], in assay [3], in assay [4] and in assay [5] was “inactive” in each case.
`N#CSCC(=O)O`: the Potency entry in assay [1], in assay [2], in assay [3], in assay [4], in assay [5] and in assay [6] was “inactive” in each case.
As to `CC(NN)c1ccccc1` (configuration not stated), the Potency entry in assay [1], in assay [2], in assay [3], in assay [4] and in assay [5] was “inactive” in each case.
Regarding `CCN1C(=O)c2ccccc2C1Nc1ccc(OCCN2CCCCC2)cc1` (configuration not stated), the Potency result in assay [1], in assay [2], in assay [3], in assay [4] and in assay [5] was “inactive” in each case.
Turning to `CCc1cc(S(=O)(=O)O)c2cc(C(C)C)cccc1-2`, the Potency result in assay [1], in assay [2], in assay [3], in assay [4] and in assay [5] was “inactive” throughout.
With `CCC(C(=O)NC(=O)NC(C)=O)c1ccccc1` (configuration not stated), the Potency result in assay [1], in assay [2], in assay [3], in assay [4] and in assay [5] was “inactive” throughout.
Consider `Cc1onc(-c2ccccc2)c1C(=O)Cl`, for which the Potency entry in assay [1], in assay [2], in assay [3], in assay [4] and in assay [5] was “inactive” throughout.
Regarding `O=C1Cc2cc(Cl)ccc2N1`, the Potency entry in assay [1], in assay [2], in assay [3], in assay [4] and in assay [5] was “inactive” each time.
Regarding `C=C(C)C(=O)OCC(O)CO` (configuration not stated), the Potency result in assay [1], in assay [2], in assay [3], in assay [4], in assay [5] and in assay [6] was “inactive” in each case.
As to `Cc1c(N)cccc1C(F)(F)F`, the Potency result in assay [1], in assay [2], in assay [3], in assay [4] and in assay [5] was “inactive” throughout.
For the compound `Cc1ncc([N+](=O)[O-])n1C`, the Potency entry in assay [1], in assay [2], in assay [3], in assay [4] and in assay [5] was “inactive” in each case.
In the case of `OC1(c2ccc(Cl)cc2)CCNCC1`, the Potency entry in assay [1], in assay [2], in assay [3], in assay [4] and in assay [5] was “inactive” throughout.
Consider `[O-][n+]1cccc(/C(Cl)=N/OC[C@@H](O)CN2CCCCC2)c1`, for which the Potency entry in assay [1], in assay [2], in assay [3], in assay [4], in assay [5] and in assay [6] was “inactive” each time.
Regarding `COC(=O)c1c(Cl)c(Cl)c(C(=O)OC)c(Cl)c1Cl`, the Potency result in assay [1], in assay [2], in assay [3], in assay [4] and in assay [5] was “inactive” each time.
Consider `O=C(O)Cc1ccc(OCCNC[C@H](O)c2ccccc2)cc1`, for which the Potency result in assay [1], in assay [2], in assay [3], in assay [4] and in assay [5] was “inactive” throughout.
Consider `O=C(O)c1ccccc1S`, for which the Potency entry in assay [1], in assay [2], in assay [3], in assay [4] and in assay [5] was “inactive” in each case.
For the compound `CC(C)C(=O)Nc1cccc(C(F)(F)F)c1`, the Potency entry in assay [1], in assay [2], in assay [3], in assay [4] and in assay [5] was “inactive” in each case.
Consider `CC(=O)c1ccc(O)c(C(N)=O)c1`, for which the Potency entry in assay [1], in assay [2], in assay [3], in assay [4] and in assay [5] was “inactive” throughout.
In the case of `CCOC(=O)NNc1nncc2ccccc12`, the Potency result in assay [1], in assay [2], in assay [3], in assay [4] and in assay [5] was “inactive” in each case.
Regarding `NCCCC(N)CC(=O)NCC1NC(=O)C(CO)NC(=O)C(N)CNC(=O)C(C2CCN=C(N)N2)NC(=O)C(=CNC(N)=O)NC1=O` (stereo not drawn) (H-[Dap]S[Dap](ξβ3hOrn)[ΔAla(3-NHCONH2)][X10]; lactam 1-C; configuration not given here), the activity change, negative = cytotoxic is 13.9% [at 0.73 µM] in assay [1]; 2.79% [at 0.597 µM] in assay [2]; -12% [at 0.597 µM] in assay [3]; 5.88% [at 0.597 µM] in assay [4]; 22.4% [at 0.597 µM] in assay [5].
Regarding `NS(=O)(=O)c1cc(C(=O)NN2C[C@H]3[C@H]4CCC(C4)[C@H]3C2)ccc1Cl`, the Potency entry in assay [1], in assay [2], in assay [3], in assay [4] and in assay [5] was “inactive” throughout.
As to `O=C(O)/C=C(\CC(=O)O)C(=O)O`, the Potency result in assay [1], in assay [2], in assay [3], in assay [4] and in assay [5] was “inactive” in each case.
As for `COC(=O)[C@H]1[C@H]2C[C@@H]3c4[nH]c5cc(OC)ccc5c4CCN3C[C@H]2C[C@@H](OC(=O)/C=C/c2ccc(O)c(OC)c2)[C@@H]1OC`, the Potency in assay [1] is 34.7 µM (active).
For `Cc1ccccc1C(=O)N1CC/C(=N\OS(=O)(=O)O)c2ccc(Cl)cc21`, the Potency entry in assay [1], in assay [2], in assay [3], in assay [4] and in assay [5] was “inactive” throughout.
As for `CCn1ccc(NS(=O)(=O)c2ccc(N)cc2)nc1=O`, the Potency result in assay [1], in assay [2], in assay [3] and in assay [4] was “inactive” each time.
On to `CCCC(=O)Nc1ccc(O)c(C(C)=O)c1`, for which the Potency entry in assay [1], in assay [2], in assay [3], in assay [4], in assay [5] and in assay [6] was “inactive” each time.
Regarding `Cc1coc2ccccc2c1=O`, the Potency result in assay [1], in assay [2], in assay [3], in assay [4] and in assay [5] was “inactive” each time.
Turning to `O=C(O)Cc1ccccc1Oc1ccc(Cl)cc1Cl`, the Potency result in assay [1], in assay [2], in assay [3], in assay [4] and in assay [5] was “inactive” in each case.
Take `O=C(Nc1ccc(Cl)cc1)Nc1ccc(Cl)c(C(F)(F)F)c1`: the Potency was 5.5 µM (active) in assay [1], 11.9 µM (active) in assay [2] and 21.1 µM (active) in assay [3].
On to `CC(=O)N(CC(O)CO)c1c(I)c(C(=O)NCCO)c(I)c(C(=O)NCC(O)CO)c1I` (configuration not stated), for which the Potency entry in assay [1], in assay [2], in assay [3] and in assay [4] was “inactive” each time.
